GASC-1 inh: human JMJD2C demethylase inhibition | Q9H3R0 | GST-JMJD2C(1-420) H3K9me3 demethylation, DELFIA europium | inhibition, % at 2.35 µM | 0.069% of 330,000 active;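 active = more than half of a compound's replicate wells show inhibition beyond 50%, single wells judged on their own value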;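 also: signal counts dimethyl H3K9 product captured on neutravidin plate; 0% = median of DMSO wells and 100% = 0.3 times that DMSO median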
NALP3 yeast inh: blocks the NALP3 inflammasome reconstituted in yeast; inhibition, % at 10 µM; Yeast reconstituted NLRP3/ASC/caspase-1, beta-gal luminescence, 24 h; 0.39% of 330,000 active;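 active = inhibition of 50% or more; inactive = inhibition below 50%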;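 also: plate controls were induced DMSO wells for no effect and uninduced yeast grown without galactose for full effect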
NALP1 yeast inh: NALP1 inhibition; S. cerevisiae NALP1/ASC/caspase-1 growth, X-gal OD620, 72 h; inhibition, % at 10 µM; 0.61% of 280,000 active; in the data active = inhibition mostly above about 24%, no sharp cut-off; inactive = mostly below about 32%
PolyA inh: inhibitors of polyadenylation in S. cerevisiae; 0.02% of 300,000 active; AID 1875; activity score, % at 12 µM; S. cerevisiae SKY197-pL101 polyadenylation reporter, beta-gal luminescence; efflux-impaired pdr1/pdr3 knockout yeast; score 100 = 6 SD above DMSO;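 active = lowest replicate activity score at least 50, where 100 means six control SD above control mean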;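 also: yeast exposed to compound for 9 h at 30 °C; higher score means more reporter readthrough which indicates perturbed polyadenylation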
Efflux pump mplx: inhibitors of Candida antifungal efflux pumps expressed in yeast. S. cerevisiae Candida pump triplex, Nile Red efflux. inhibition, % at 10 µM. 0.44% of 330,000 active. AID 485275;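 active = plate passing quality check with inhibition over a set limit, or well fluorescence over plate mean plus 4 SD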;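 also: Nile Red retained in pooled yeast measured as flow cytometry median fluorescence; 0% = buffer negative control and 100% = Enniatin B positive control; higher means more Nile Red kept so more efflux inhibition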
HDAC3 inhib: blocks human histone deacetylase 3; O15379; recombinant HDAC3, fluorogenic peptide/trypsin coupled, fluorescence; 0.15% of 320,000 active; inhibition, % at 8.3 µM; AID 2718; in the data active = inhibition above about 26%, passing the limit was not always enough
Target sequence (O15379 whole entry, looked up): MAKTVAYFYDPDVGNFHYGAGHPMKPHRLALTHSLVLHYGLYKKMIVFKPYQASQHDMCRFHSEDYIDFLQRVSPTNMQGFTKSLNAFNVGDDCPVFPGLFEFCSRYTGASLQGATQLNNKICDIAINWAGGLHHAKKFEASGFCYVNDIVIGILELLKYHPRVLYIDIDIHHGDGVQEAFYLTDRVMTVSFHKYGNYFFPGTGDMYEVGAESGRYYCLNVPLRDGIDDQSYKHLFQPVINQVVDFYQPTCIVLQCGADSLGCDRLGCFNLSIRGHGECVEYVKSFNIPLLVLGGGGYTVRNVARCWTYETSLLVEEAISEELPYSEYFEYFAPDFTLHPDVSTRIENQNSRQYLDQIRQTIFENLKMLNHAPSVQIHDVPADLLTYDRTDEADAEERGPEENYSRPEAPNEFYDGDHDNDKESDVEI
Cmpd fluor yeast: counter-screen for efflux pump inhibitors: compound fluorescence; shares compounds with Efflux pump mplx; S. cerevisiae AD/pABC3, flow cytometry; fluorescence ratio to DMSO, % at 10 µM; 4% of 1,700 active; AID 588517;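 active = fluorescence ratio to DMSO above its plate's cutoff, the plate mean ratio plus 5 SD, cut at about 210% in these data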;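 also: unstained yeast with no Nile Red so the signal is compound autofluorescence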
Mdr1 pump inh: Candida Mdr1 efflux pump inhibition; shares compounds with Efflux pump mplx; S. cerevisiae AD/CaMDR1, Nile Red efflux, flow cytometry; inhibition, % at 10 µM; 1% of 1,700 active; AID 588518; in the data active = inhibition above about 26%;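 also: 0% = DMSO vehicle and 100% = reference inhibitor; higher means more Nile Red retained so more efflux inhibition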
Cdr2 pump inh: inhibitors of Candida albicans Cdr2 efflux pump | shares compounds with Efflux pump mplx | S. cerevisiae AD/CaCDR2, Nile Red retention, flow cytometry | Nile Red retention ratio vs DMSO, % at 10 µM | 4% of 1,700 active | AID 588520; in the data active = Nile Red retention ratio vs DMSO above about 190%;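 also: higher ratio means more blocking of Cdr2 efflux of the dye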
CaCdr1 efflux inh: Candida Cdr1 efflux pump inhibition; shares compounds with Efflux pump mplx; S. cerevisiae AD/CaCDR1, Nile Red efflux, flow cytometry; inhibition, % at 10 µM; 1% of 1,700 active; AID 588522;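 active = inhibition above the screen-wide mean plus twice its standard deviation, cut at about 32% in these data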
* hit, by the source's call; . = no result shown. The list is not random: actives were taken first. Their share in the collection is about 1.5%.

SMILES	GASC-1 inh	NALP3 yeast inh	NALP1 yeast inh	PolyA inh	Efflux pump mplx	HDAC3 inhib	Cmpd fluor yeast	Mdr1 pump inh	Cdr2 pump inh	CaCdr1 efflux inh
CCO[C@@H]1OC(C(=O)Nc2ccccc2)=C[C@H](c2ccccc2)[C@H]1CCCO	-0.3	9.8	-8.5	-13.6	0.0	9.2	.	.	.	.
NC(=S)N/N=C/c1ccc2cccc(OCc3ccccc3)c2n1	-5.1	21.8	4.2	9.3	0.0	-10.4	.	.	.	.
O=C(Nc1ccccc1C(=O)O)c1cc(S(=O)(=O)Nc2ccccc2)ccc1Cl	5.4	9.6	14.5	12.1	0.0	-6.2	.	.	.	.
C[C@H]1[C@H](C)CC[C@]2(C(=O)O)CC[C@]3(C)C(=CC[C@@H]4[C@@]5(C)C[C@@H](O)[C@H](O)C(C)(C)[C@@H]5CC[C@]43C)[C@H]12	-6.1	-1.3	26.4	0.4	0.5	0.2	.	.	.	.
CCCCCCC(=O)O	.	2.6	.	.	0.2	.	.	.	.	.
CCOC(=O)C1CCCN(C(=O)Cn2c(=O)c3cccn3c3cccnc32)C1 (centres undefined)	0.2	11.8	-2.3	-2.5	0.2	-3.0	.	.	.	.
CC[N+](C)(C)CC/C=C1/c2ccccc2Sc2ccc(Cl)cc21	3.1	11.2	12.0	-4.6	0.1	-3.2	100.0	-0.2	102.2	0.0
CC(C)N1CCN(Cc2cccn2-c2nccs2)CC1CCO (centres undefined)	-17.8	8.0	3.7	4.2	0.1	1.7	.	.	.	.
C[n+]1ccccc1/C=C/c1ccc([N+](=O)[O-])cc1	-7.7	32.1	3.4	12.1	1.4*	8.3	133.3	0.8	120.4	0.5
O=C(C1=C[C@H](c2ccc(C(F)(F)F)cc2)C[C@H](OCc2ccc(CO)cc2)O1)N1CCOCC1	1.1	-1.2	2.7	7.3	-0.1	-6.8	.	.	.	.
Cc1cc(C)cc(NC(=O)CSc2nc(N)c(NC(=O)c3cccs3)c(=O)[nH]2)c1	-9.5	-6.3	21.2	0.0	0.0	4.5	.	.	.	.
Cc1ccccc1CN1CCC(n2nccc2NC(=O)CCCc2ccccc2)CC1	28.6	12.5	20.6	9.1	1.5*	2.0	87.6	-0.2	93.2	-0.5
Cc1ccc(-n2c(C)cc(/C([O-])=C(/C(=S)Nc3ccc(F)c(Cl)c3)[n+]3ccccc3)c2C)cc1	-6.3	21.3	6.7	-10.7	0.9*	2.3	101.4	0.2	93.5	0.0
Cc1ccc(SCCCCN2C(=O)NC(C)(C)C2=O)cc1	8.1	6.8	1.6	18.4	0.0	3.1	.	.	.	.
CCN(CC)S(=O)(=O)c1ccc(N2CCOCC2)c(NC(=O)CCC2CCCCC2)c1	0.0	7.0	11.7	1.6	13.3*	0.0	101.4	-0.2	93.5	-0.1
COCCNC(=O)c1sc2ncn(CC(=O)N3CCCCC3)c(=O)c2c1C	2.8	1.1	18.6	13.2	1.8*	5.5	106.2	0.1	106.0	0.0
CCc1ccc(N=C2NC(=O)/C(=C/c3cc(OC)c(O)c(OC)c3)S2)cc1	-1.8	29.6	4.1	91.2*	0.5*	-13.7	126.1	0.1	101.5	0.0
CCOC(=O)C1=C(CS(=O)(=O)c2ccccc2)NC(=O)NC1c1ccccc1 (centres undefined)	-5.0	-12.5	-43.0	3.1	0.5*	2.6	89.9	0.0	96.0	0.0
Cc1cccn2c(=O)c(/C=C(\C#N)C(=O)NCc3ccccc3)c(N3CCC(C(N)=O)CC3)nc12	-1.6	15.2	38.1	11.4	0.0	-3.5	.	.	.	.
Cn1nc([N+](=O)[O-])nc1Sc1ccc(Cl)cc1	-0.1	-1.4	14.9	-17.2	0.8*	-3.8	89.3	-0.1	107.2	-0.1
Cc1csc(SCC(=O)Nc2ccccc2[N+](=O)[O-])n1	0.3	11.3	-9.6	6.5	0.0	6.6	.	.	.	.
Cc1cc(C)c2c(n1)sc1c(-c3ccccc3)c(C#N)c(N)nc12	-18.7	10.9	8.2	14.3	17.7*	0.3	107.2	0.0	102.9	0.0
